“And” between values parts separate entries of the source, which are not always exact repeats. Equal entries are not always repeated. Records with an inconclusive call do not appear. More than one record can exist for a structure, and the calls need not agree. The source made the active and inactive calls. Calls follow the shape of the dose curve; as a rule, active = well fitted cell-killing curve with a large enough effect in the repeat runs (not every such curve was filed as active); inconclusive = weak or mixed curves, or effect the other way; inactive = no such curve, though single readings can be large or run the other way.
assay: qHTS assay to identify small molecule antagonists of the farnesoid-X-receptor (FXR) signaling pathway - cell viability counter screen (AID 743221); conditions: FXR-bla HEK293T viability, CellTiter-Glo luminescence, 16 h; series mostly up to 62.6 µM; activity change, negative = cytotoxicity: at the top concentration; also: nearly all actives have a fitted effect of over 50% in size
Text: National Center for Advancing Translational Sciences [NCATS]
NIH Chemical Genomics Center [NCGC]
U.S. Environmental Protection Agency [EPA]
National Institutes of Environmental Health Sciences [NIEHS]
National Toxicology Program [NTP]
U.S. Food and Drug Administration [FDA]
The farnesoid-X-receptor (FXR), a nuclear hormone receptor, is highly expressed in liver, intestine, kidney and adrenal cortex. Natural ligands of FXR are the bile acids (Cholic acid, Chenodeoxy cholic acid etc). FXR is an important regulator of diverse metabolic pathways, including the bile acid homeostasis, lipid and glucose metabolisms. FXR regulates the expression of target genes by binding either as a monomer or as a heterodimer with the retinoid X receptor (RXR). Numerous studies have reported that FXR exerts protective function during cholestasis, diabetes, liver regeneration, and cancer. To identify compounds that inhibit FXR signaling, GeneBLAzer FXR-UAS-bla HEK 293T cell line (Invitrogen, Carlsbad, CA) containing a beta-lactamase reporter gene under the control of a UAS response element was used to screen the Tox21 10K compound library. The cytotoxicity of the Tox21 compound library against the FXR-bla cell line was tested in parallel by measuring the cell viability using CellTiter-Glo assay in the same wells.
Tox21 Assay Protocol Summary:
FXR-bla cells were dispensed at 5000 cells/5uL/well in 1536-well black wall/clear bottom plates using a Multidrop Combi (Thermo Fisher Scientific, Waltham, MA) dispenser. After the assay plates were incubated at 37 C and 5% CO2 for 5 h, 23 nL of compounds dissolved in DMSO, positive controls or DMSO only was transferred to the assay plate by a Pintool station (Kalypsys, San Diego, CA), followed by addition of 1 uL Chenodeoxycholic acid (50 uM, final concentration in the wells). The assay plates were incubated at 37C for 16 h. After 1 uL of LiveBLAzerTM B/G FRET substrate was added using a Bioraptr Flying Reagent Dispenser (FRD) workstation (Beckman Coulter, Indianapolis, IN), the plates were incubated at room temperature for 2 h, and fluorescence intensity was measured by an Envision plate reader (PerkinElmer, Shelton, CT). For cell viability readout that measures cytotoxicity, 4uL/well of CellTiter-Glo reagent was added into the assay plates using a Bioraptr FRD. After 30 min incubation at room temperature, the luminescence intensity in the plates was measured using a ViewLux plate reader (PerkinElmer).
% is scaled to controls: 0 for no effect and ±100 for the full control effect; potency is read from the fitted curve at half-maximal effect.

SMILES	activity change, negative = cytotoxicity	Potency
CCCCNP(N)(N)=S	-3.01% (inactive)	–
CCCC(=O)Cl	-3.22% (inactive)	–
COP(=S)(Oc1cc(Cl)c(Br)cc1Cl)c1ccccc1 (stereo not given)	-16.2% (inactive)	–
O=C(C(Cl)(Cl)Cl)C(Cl)(Cl)Cl	5.06% [at 81.1 µM] (inactive)	–
O=C(OC1CCCCC1)c1ccccc1C(=O)OC1CCCCC1	-13.3% [at 81.1 µM] (inactive)	–
O=C(Nc1ccccc1)Nc1ccnc(Cl)c1	9.82% (inactive)	–
C[C@]12CC[C@H]3[C@@H](CCC4=CC(=O)CC[C@@H]43)[C@@H]1CC[C@@H]2OC(=O)CCC1CCCCC1	-0.632% (inactive)	–
Clc1cccc(SC2CCNCC2)n1	1.17% (inactive)	–
CCBr	3.02% [at 81.1 µM] (inactive)	–
O=C(CCl)c1ccc(Cl)cc1Cl	–	inactive and 29.8 µM (active)
COc1nn(CSP(=S)(OC)OC)c(=O)s1	6.9% (inactive)	–
NNC(=O)c1cccnc1	0.356% [at 81.1 µM] (inactive)	–
Brc1ccccc1	-2.1% (inactive)	–
COP(=S)(OC)Oc1cc(Cl)c(I)cc1Cl	-4.01% (inactive)	–
CCOP(=S)(OCC)Oc1cc(Cl)c(Br)cc1Cl	-0.345% (inactive)	–
Cl/C=C\C[N+]12CN3CN(CN(C3)C1)C2	0.205% (inactive)	–
C=CC(=O)OC	-0.1% [at 81.1 µM] (inactive)	–
C=CCOC(C)=O	-9.97% (inactive)	–
CCOC(=O)C(Cl)C(C)=O (stereo not given)	15.5% [at 81.1 µM] (inactive)	–
Brc1ccc(Oc2ccccc2)cc1	–	inactive

SMILES	activity change, negative = cytotoxicity	Potency
ClP(Cl)(Cl)(Cl)Cl	-4.6% [at 81.1 µM] (inactive)	–
CC(=O)C(C)(C)C	-0.0929% [at 81.1 µM] (inactive)	–
CNP(=O)(OC)Oc1ccc(C(C)(C)C)cc1Cl (stereo not given)	-9.24% (inactive)	–
O=S1OC[C@@H]2[C@H](CO1)[C@]1(Cl)C(Cl)=C(Cl)[C@@]2(Cl)C1(Cl)Cl (stereo not given in full)	16% (inactive)	–
O=NN1CCCCCC1	-11% (inactive)	–
N#CCc1ccccc1	-0.112% [at 81.1 µM] (inactive)	–
Clc1cc(C(Cl)(Cl)Cl)cnc1Cl	-0.458% (inactive)	–
O=C(NCc1cccnc1)Nc1ccc([N+](=O)[O-])cc1	-13.7% (inactive)	–
CCn1cc[n+](C)c1	–	inactive
CCCCOC(=O)c1ccccc1C(=O)OCc1ccccc1	4.73% (inactive)	–
CC1(C)CCC(Cc2ccc(Cl)cc2)C1(O)Cn1cncn1 (stereo not given)	-5% (inactive)	–
CC(C)O.CC(C)O.OCCN(CCO)CCO.OCCN(CCO)CCO.[Ti]	6.18% (inactive)	–
c1cc2ccc3cccc4ccc(c1)c2c34	-3.98% [at 81.1 µM] (inactive)	–
[O-][Cl+]O	-0.144% (inactive)	–
O=Cc1ccc2c(c1)OCO2	4.12% (inactive)	–
Nc1nc(N)nc(N)n1	-2.27% [at 81.1 µM] (inactive)	–
S=C=NCc1ccccc1	-14.5% [at 81.1 µM] (inactive)	–
O=NN1CCNCC1	12% [at 81.1 µM] (inactive)	–
O=C1c2ccccc2C(=O)C1C(=O)C(c1ccccc1)c1ccccc1	1.04% (inactive)	–
CCOP(O)OCC	19.1% (inactive)	–

— PubChem BioAssay (Tox21)
